The results in this text go back to PubChem BioAssay AID1508624 (National Center for Advancing Translational Sciences (NCATS), 2021).

Each structure is given as a SMILES string. Screen size: about 48,000 compounds; about 120 (0.25%) were called active. Not shown: some 4% with an inconclusive outcome. For the sample, actives were picked, then their nearest neighbours and some compounds at random. Values without a mark were called inactive. Calls follow the shape of the dose curve; as a rule, active = well fitted activation curve with a large enough effect; inconclusive = small, poorly fitted or top-dose-only effect, or another doubt; inactive = no such curve, though single readings can be large or run the other way.
Potency is read from the fitted curve at half-maximal effect.

This assay can be described thus: Primary qHTS for Identification of Small Molecule Activators of Huntingtin-Antisense Promoter Activity. Also: nearly all actives have a fitted effect of over 55% in size. The settings on record: HEK293 HTT-AS promoter firefly luciferase reporter, 24 h; series mostly up to 57.5 µM; activity change, positive = activation: at the top concentration. From the text: Assay Provider: Russell L. Margolis M.D.
Department Neurology, Johns Hopkins University School of Medicine, Baltimore, MD
Huntington's Disease (HD) is a neurodegenerative disorder caused by a CAG repeat expansion in exon 1 of huntingtin (HTT). While there are currently no disease-modifying treatments for HD, recent efforts have focused on development of nucleotide-based therapeutics to lower HTT expression. As an alternative to siRNA or oligonucleotide methods, we hypothesized that suppression of HTT expression might be accomplished by small molecules that either (1) directly decrease HTT expression by suppressing HTT promoter activity or (2) indirectly decrease HTT expression by increasing the promoter activity of HTT-AS, the gene antisense to HTT that appears to inhibit expression of HTT.
We developed and employed a high throughput screen for modifiers of HTT and HTT-AS promoter activity using luminescent reporter HEK293 cells; of the 52,041 compounds tested, we identified 898 replicable hits. We used a rigorous stepwise approach to assess compound toxicity and the capacity of the compounds to specifically lower huntingtin protein in 5 different cell lines, including HEK293 cells, HD lymphoblastoid cells, mouse primary neurons, HD iPSCs differentiated into cortical-like neurons, and HD hESCs. We found no compounds which were able to lower huntingtin without lowering cell viability in all assays, though the potential efficacy of a few compounds at non-toxic doses could not be excluded.
SEQUENCE No. (1, 2, 3, etc.); […] (e.g., Cells, Incubation, Reagent, etc.); VALUE and DESCRIPTION.
1; Reagent; 4 uL; 2,500 Hek293 luciferase reporter cells per wells
3; Compound; 23 nL; Control inhibitor / compound library
5; Reagent; 2.5 uL; Firefly Luc reagent; Dual-Glo Luciferase Reporter Assay System (Promega)
6; Time; 10 min; room temperature incubation
7; Detection; Luminescence; FLuc
NOTES (numbers refer to sequence above)
1; High-throughput screening, measuring luminescence from a Hek293 luciferase reporter, was performed in 1,536 well white-walled tissue-culture treated plates. 2,500 cells were plated in 4 µL of Opti-MEM per well using a Multidrop Combi Reagent Dispenser (ThermoFisher).
2; Assay plates were cultured for 24 hours.
3; Control inhibitor (PTC124; final concentration of 50 uM) and compound library (at final concentrations of 460 nM - 57.5 uM) were added to the assay plate using the Kalypsis Pintool Robotic System equipped with 1536 pinheads.
4; Cells were then incubated for 24 hours at 37 degrees C prior to luminescence measurements.
5; In all cases, luminescence was measured using the Dual-Glo Luciferase Reporter Assay System (Promega) following the manufacturer's instructions.
6; Room temperature incubation.
7; Luminescence signal was obtained using the PerkinElmer ViewLux plate reader. Results were normalized to vehicle control (0% activity) and zero RLU (-100% activity).
Background: Quantitative high-throughput screening tests each substance at several concentrations.
Regarding `Cn1c(=O)cc(OCC(=O)N2CCN(c3ccccc3)CC2)c2ccccc21`, the “activity change, positive = activation” value was -3.9%. Same read-out and setting: as for `CC(C)CNc1ncnc2c1nnn2C`, the figure is 5.96%; as for `CCOC(=O)c1ccccc1NC(=O)c1nn(-c2ccc(OC)c(Cl)c2)c(=O)c2c1c1ccccc1n2C`, -3.59%.

For the compound `CCOc1ccc(/C=C(\C#N)c2nc3ccccc3c(=O)[nH]2)cc1OC`, the “activity change, positive = activation” value was -7.49%. Consider `COc1ccc(NC(=O)COCc2cc(-c3ccco3)on2)cc1`, for which the “activity change, positive = activation” value is 7.49%. Same read-out and setting: as for `CCCC(=O)N1CCN(c2nc3c(OC)ccc(C)c3s2)CC1`, the figure is -10.6%. Take `Cc1cccc(N2CCN(C(=O)CCn3c(=O)c4cccn4c4cccnc43)CC2C)c1` (stereo not given): the “activity change, positive = activation” value was -33.7%.

For the compound `CC(C)CCNC(=O)CSc1nc2ccccc2nc1Cc1ccc(Cl)cc1`, the “activity change, positive = activation” value is -6.39%.

Regarding `COc1cc(NC(=O)CN2CCN(S(=O)(=O)c3ccc(Br)cc3)CC2)cc(OC)c1`, the “activity change, positive = activation” value is 0%. The same measure, in the same setting: in the case of `CCOC(=O)N1CCC(NC(=O)c2cnn(-c3cccc(C)c3)c2C2CCN(C(=O)OC(C)(C)C)CC2)CC1` it was 7.44%; in that of `CCOc1ccc(N(CC)S(=O)(=O)N2CCCC(C(=O)NCc3ccc(SC)cc3)C2)cc1` (stereo not given), -54.2%; in that of `Cc1ccc(C(=O)Nc2cc3c(cc2N2CCCC2)n(C)c(=O)c(=O)n3C)cc1`, -7.49%. On to `CCOc1ccc(-c2cc3c(=O)n(CC(=O)NCc4ccc(OC)cc4)ccn3n2)cc1`, for which the Potency was 447 nM (active). For `Cc1ccccc1CNC(=O)CSc1nnc(C)c2c(C)n(-c3ccccc3)nc12`, the “activity change, positive = activation” value is -26.1%. Still for that read-out and setting: as for `CCOc1ccc(NC(=O)c2c(NC(=O)Cc3ccccc3)sc3c2CCC(C)C3)cc1` (stereo not given), the figure is -28.3%. For the compound `Cc1cc(C)cc(NC(=O)Cn2nc(N3CCN(c4ccccc4)CC3)ccc2=O)c1`, the “activity change, positive = activation” value is -25.9%. The same measure, in the same setting: in the case of `Cc1nn(-c2ccc(F)cc2)c(-n2cccc2)c1C(=O)N1CCN(c2ccccc2)CC1` it was -22.6%; in that of `CN(Cc1ccccc1)C(=O)CCS(=O)(=O)c1cc(Br)cc2c1N(C(=O)C1CC1)CC2`, -15%. On the same count and under the same terms, in the case of `CC(C)(C)c1ccc(C(=O)NCC(c2ccc(Cl)cc2)N2CCOCC2)cc1` (stereo not given) it was -34.2%; in that of `COc1ccc(C(=O)Nc2ccc(-n3nncc3-c3ccccc3)cc2)cc1OC`, -6.93%. The same measure, in the same setting: as for `CCC(=O)N1CCc2cc(S(=O)(=O)NC(C(=O)NCCc3ccc(C)cc3)C(C)C)ccc21` (stereo not given), the figure is -1.83%. For `Cc1ccc(C)c(N2CCN(CCCNC(=O)Nc3ccc(Cl)cc3)CC2)c1`, the “activity change, positive = activation” value was -32.1%.

As to `COc1ccc(Cn2ccn(CC(=O)Nc3cc(C)ccc3C)c(=O)c2=O)cc1`, the “activity change, positive = activation” value was -13.3%. Regarding `Cc1cccn2c(=O)c3cc(C(=O)NC(C)c4ccccc4)c(=N)n(CCCO)c3nc12` (stereo not given), the “activity change, positive = activation” value was 13.5%. As to `C=Cc1c(C)c2cc3nc(cc4[nH]c(cc5nc(cc1[nH]2)C(C)=C5CCC(=O)O)c(CCC(=O)OC)c4C)[C@@]1(C)C3=CC=C(C(=O)OC)[C@H]1C(=O)OC`, the “activity change, positive = activation” value was -35.4%. Turning to `O=C(Nc1nc2ccc(F)cc2s1)c1nc(SCc2ccccc2F)ncc1Cl`, the “activity change, positive = activation” value is 0%. Still for that read-out and setting: in the case of `O=c1c(=O)n(Cc2c(F)cccc2Cl)ccn1Cc1ccccc1` it was -4.92%. As to `Cc1ccc(C)c(Cn2c(C)c(CNCc3ccc(F)cc3)c(C(=O)O)c2C)c1`, the “activity change, positive = activation” value was -17.8%. On the same count and under the same terms, as for `Fc1ccc(CN2CCc3nc(Nc4ccccc4)ncc3C2)cc1F`, the figure is -11.7%; as for `Cn1c(=O)c(=O)n(C)c2cc(NC(=O)c3ccccc3Br)ccc21`, -0.646%. Still for that read-out and setting: in the case of `Cc1cccc(C)c1-n1ncc(C(=O)NCCCN2CCCCC2)c1C1CCN(C(=O)OC(C)(C)C)CC1` it was -21%; in that of `Cc1nn(C(=O)c2c(F)cccc2F)c(C)c1S(=O)(=O)N1CCOCC1`, -7.32%; in that of `Cc1cc(C)cc(OCC(=O)Nc2c(C(=O)c3ccccc3)oc3ccccc23)c1`, -4.18%. `NCC[C@H](O)C(=O)N[C@@H]1C[C@H](N)[C@@H](O[C@H]2O[C@H](CN)[C@@H](O)[C@H](O)[C@@H]2O)[C@H](O)[C@@H]1O[C@H]1O[C@H](CO)[C@@H](O)[C@H](N)[C@@H]1O`: the “activity change, positive = activation” value was -2.89% [at 0.74 µM, percent change from vehicle, -100% = no light]. On to `CCOc1ccc(Nc2oc(/C=C/c3ccc(F)cc3)nc2C#N)cc1`, for which the “activity change, positive = activation” value was 4.81%. Regarding `COc1ccccc1N1CCN(C(CNC(=O)C(=O)NCc2ccc(C)cc2)c2cccnc2)CC1` (stereo not given), the “activity change, positive = activation” value is -57.5%. As to `COc1ccc(-c2cn3nc(N4CCC(C(=O)Nc5cccc(C)c5C)CC4)sc3n2)cc1`, the “activity change, positive = activation” value is -3.6%. As for `CCn1c(=O)c(=O)n(CC)c2cc(N3CCCCC3)c(NC(=O)c3ccc(Cl)cc3)cc21`, the “activity change, positive = activation” value was -4.94%. On the same count and under the same terms, in the case of `CC1CCCN(S(=O)(=O)c2ccc3[nH]c(=O)cc(C(=O)NCCc4ccc(Cl)cc4)c3c2)C1` (stereo not given) it was -9.89%. As to `Cc1ccc(S(=O)(=O)N2CCCc3cc(NS(=O)(=O)c4cc(C)ccc4C)ccc32)cc1`, the “activity change, positive = activation” value was -26.5%. On the same count and under the same terms, in the case of `Cc1ccc2onc(CC(=O)N3CCN(c4ccc(Cl)cc4)CC3)c2c1` it was -13.9%; in that of `COc1ccc(-c2onc(C)c2C)cc1S(=O)(=O)NCCc1ccccc1`, -33.1%. On the same count and under the same terms, in the case of `COc1ccc(-c2c3c(=O)n(C)c(=O)n(C)c3c3c(C)nc4ccccc4n23)cc1` it was -13.8%. Consider `COc1ccc(Cl)cc1NC(=O)CSc1nc2ccccc2c2nc(-c3ccccc3)nn12`, for which the “activity change, positive = activation” value is -1.33%. The same measure, in the same setting: in the case of `Cc1ccc(OC(=O)CSc2nnc(-c3cccs3)o2)cc1` it was 18.6%.
